Reference: paper PMC4552634, “A New Set of Chemical Starting Points with Plasmodium falciparum Transmission-Blocking Potential for Antimalarial Drug Discovery” (PLoS ONE, 2015)
Like-named read-outs stand apart in the source and are kept apart here. Out of some 13,000 compounds screened, about 3,200 (25%) showed an effect of 50% or more. The list shows a part of the results.

Tested on: P. falciparum stage V gametocytes
Set-up: BacTiter-Glo ATP luminescence viability of purified stage V gametocytes in 384-well plates, per cent inhibition versus DMSO
Details: 48 h, 5 µM, inhibitor

Compound	% Inhibition	% Inhibition (% Inhibition)
CCc1ccc(C2CCN(CCCCNC(=O)c3ccc(-c4ccc(C(F)(F)F)cc4)cc3)CC2)c(OCCO)c1 [TCMDC-138761]	105.9%	–
CC(C)CCn1c(Sc2ccc(C#N)c([N+](=O)[O-])c2)nnc1-c1cccc(Cl)c1 [TCMDC-135591]	23.85%	–
CC(C)c1sc(N2CCN(C)CC2)nc1C(=O)Nc1cccc2c1CCCC2 [TCMDC-134303]	-19.32%	–
FC(F)(F)c1ccc2nc(-c3cccc(-c4ccc(CNCCc5ccncc5)cc4)c3)[nH]c2c1 [TCMDC-132845]	-28.78%	–
CN1CCCC(CN2CCN(Cc3cccc(-c4csc(-c5nc6ccccc6[nH]5)c4)c3)CC2)C1 (stereo not shown) [TCMDC-133913]	1.76%	–
Cc1cccc(Cn2ccc3c4c(N)nc(N)nc4ccc32)c1 [TCMDC-137814]	60.36%	–
O=C(Nc1cccc(CN2CCCN(Cc3ccc4c(c3)OCO4)CC2)c1)c1ccc(-c2ccccc2)cc1 [TCMDC-134593]	-55.86%	–
Cc1[nH]c(C)c(-c2cc3ccccc3o2)c(=O)c1Cl [TCMDC-135948]	11.96%	–
O=C(CCc1cnc[nH]1)Nc1cccc(-c2cccc(-c3nc4ccc(C(F)(F)F)cc4[nH]3)c2)c1 [TCMDC-132157]	-1.759%	–
O=C(Nc1ccc(-c2cccc(-c3nc4ccc(C(F)(F)F)cc4[nH]3)c2)cc1)c1ccoc1 [TCMDC-136845]	54.13%	–
Cc1cc(=O)c(-c2ccc(Oc3ccc(Cl)cc3Cl)cc2)c(C)[nH]1 [TCMDC-137267]	10.5%	–
O=C(Cn1cc(C(F)(F)F)cc(Cl)c1=O)N1CCN(S(=O)(=O)c2ccc(Cl)cc2)CC1 [TCMDC-123617]	70.99%	–
Cc1ccc(O)c(-c2cc(C(=O)Nc3ccc(S(=O)(=O)N4CCCCCC4)cc3)[nH]n2)c1 [TCMDC-125201]	-31.36%	–
Cn1nc(-c2ccc(NC(=O)Nc3cc(C(F)(F)F)cc(C(F)(F)F)c3)c(F)c2)c2cnc(NCCN3CCOCC3)nc21 [TCMDC-141560]	5.577%	–
Cn1c(-c2ccccc2)cc2c3c(N)nc(N)nc3ccc21 [TCMDC-137985]	110.7%	–
CCOc1c(CNCCCCCCNCc2ccc3ccccc3c2OCC)ccc2ccccc12 [TCMDC-137942]	73.68%	–
O=C(/C=C/c1ccc(Cl)c(Cl)c1)NCCCCCN1CCCC(C(=O)Nc2ccc(Cl)cc2)C1 (stereo not drawn) [TCMDC-136118]	-2.254%	–
O=C(COc1ccccc1)NC1CCN(c2ccnc3cc(Cl)ccc23)C1 (stereo not shown) [TCMDC-133669]	-12.2%	–
COc1ccc2nccc(N3CCC(CCNCc4cc5c(cn4)OCCO5)CC3)c2c1.Cl [TCMDC-133537]	9.41%	–
CC(CN(C)C)C(=O)Nc1cccc(-c2cccc(-c3nc4ccc(F)cc4[nH]3)c2)c1 (stereo not shown) [TCMDC-137104]	-36.15%	–
CCOC(=O)c1ccc(NC(=O)NC2CCN(CCCCCNC(=O)/C=C/c3ccc(Cl)c(Cl)c3)C2)cc1 (stereo not drawn) [TCMDC-139526]	12.95%	–
CN(C)CCCOc1c(C(C)(C)C)cc(-c2cc(C(C)(C)C)c(OCCCN(C)C)c(C(C)(C)C)c2)cc1C(C)(C)C [TCMDC-131822]	59.94%	–
Oc1ccccc1CN1CCN(C(c2ccccc2)c2ccccc2)CC1 [TCMDC-124458]	18.52%	–
O=C(Nc1ccc(Cl)cc1)N[C@H]1CCN(CCCCCNC(=O)C2CC2c2ccc(Cl)c(Cl)c2)C1 (stereo partly drawn) [TCMDC-136262]	1.23%	–
O=C(Nc1cccc(C(F)(F)F)c1)N1CCOC(CCN2CCC3(CCc4ccccc43)CC2)(c2ccc(Cl)c(Cl)c2)C1 (stereo not shown) [TCMDC-135340]	-5.677%	–
Cc1cc(N[C@@H](Cc2ccccc2)C(=O)NCc2cccs2)nc(NCCc2ccc(F)cc2)n1 [TCMDC-134787]	66.5%	–

Compound	% Inhibition	% Inhibition (% Inhibition)
CCCCc1ccc(Cc2cnc3nc(N)nc(N)c3c2C)cc1 [TCMDC-138045]	-16.41%	–
COc1ccc(Nc2nccc(N3CCC(NS(=O)(=O)c4ccc(NC(C)=O)cc4)C3)n2)cc1 (stereo not drawn) [TCMDC-133608]	-25.9%	–
CCC(NCc1ccc(-c2cncc(C(=O)NCC(C)C)c2)cc1)c1ccccc1 (stereo not shown) [TCMDC-134237]	15.84%	–
O=C(Nc1ccc(OC2CCN(Cc3ccc(F)cc3)C2)cc1)c1ccco1 (stereo not drawn) [TCMDC-133758]	44.14%	–
O=C(Nc1cccc(CN2CCN(C(=O)c3cccc(F)c3)CC2)c1)c1ccco1 [TCMDC-136324]	35.66%	–
CN(C)c1ccc(NC(=O)Nc2ccnc3ccccc23)cc1Br [TCMDC-139316]	-21.1%	–
Cc1[nH]c(C)c(-c2ccc(/C=C/c3ccccn3)cc2)c(=O)c1Cl [TCMDC-135787]	58.19%	–
CCc1cc2c3c(N)nc(N)nc3ccc2n1CC [TCMDC-137851]	94.91%	–
O=C(NCCCCN1CCCC2c3ccc(O)cc3CCC21)c1ccc(-c2ccccc2)cc1 (stereo not shown) [TCMDC-139083]	–	-83.61%
O=C(/C=C/c1ccc([N+](=O)[O-])cc1)N1CCC(CCN2CCC(c3c[nH]c4ccccc34)CC2)CC1 [TCMDC-139940]	-27.66%	–
COc1cc(OC)cc(C(=O)Nc2nc(-c3ccccn3)cs2)c1 [TCMDC-125345]	25.53%	–
O=C(NCCCCN1CCN(c2nsc3ccccc23)CC1)c1ccccc1C(=O)NCCCCN1CCN(c2nsc3ccccc23)CC1 [TCMDC-137241]	54.48%	–
CCCOc1ccc(CCCON2C(N)=NC(N)=NC2(C)C)cc1 [TCMDC-131757]	14.14%	–
CN1CCCC(CN2CCN(Cc3cccc(-c4ccc(-c5nc6ccccc6[nH]5)cc4)c3)CC2)C1 (stereo not shown) [TCMDC-133888]	60.97%	–
CCN(CC)CCN(CCCc1ccc(-c2ccc(C(F)(F)F)cc2)cc1)C(=O)Cn1c(CCc2cccc(F)c2F)nc(=O)c2c1CCC2 [TCMDC-140984]	42.45%	–
CN(C)CCCNc1nccc(N(C)c2ccc(NC(=O)Nc3cc(C(F)(F)F)ccc3F)cc2)n1 [TCMDC-141633]	100.7%	–
CN1CCC(C(=O)N(Cc2ccc(-c3ccc(CNCCc4ccc(S(C)(=O)=O)cc4)cn3)cc2)C2Cc3ccccc3C2)CC1 [TCMDC-141508]	99.19%	–
c1cc(C2=NC3CCCCC3N2)ccc1OCCCCCOc1ccc(C2=NC3CCCCC3N2)cc1 (stereo not shown) [TCMDC-137802]	132.6%	–
COc1ccc(-c2nonc2NC(=O)c2cccc(C)c2)cc1OC [TCMDC-125399]	77.34%	–
COc1ccc(-c2ccc(NC(=O)c3ccc(C#N)cc3)cc2)cc1CN1CCC(O)CC1 [TCMDC-132522]	-51.71%	–
Cc1cccc2[nH]c(-c3ccc(-c4cccc(NC(=O)Nc5ccccc5)c4)cc3)nc12 [TCMDC-133155]	0.6364%	–
O=C(Nc1cccc(Cl)c1Cl)N1CCc2cc3nccc(N4CCN5CCC[C@H]5C4)c3cc21 [TCMDC-140054]	-5.668%	–
O=C(Nc1cccc(OC2CCN(Cc3ccccc3)CC2)c1)c1ccc(Cl)c(Cl)c1 [TCMDC-139542]	5.419%	–
COc1ccc(NS(=O)(=O)c2ccc(C(=O)Nc3ccc(C(F)(F)F)cc3)cc2)cc1N1CCN(CC2CC2)CC1 [TCMDC-141778]	-16.52%	–
OC(COCc1ccc(-c2ccccc2)cc1)CN1CCCCC1 (stereo not drawn) [TCMDC-132069]	-30.91%	–
CS(=O)(=O)c1cc2c(Nc3ccc(N4CCOCC4)cc3)c(C(N)=O)cnc2cc1Br.Cl [TCMDC-135826]	40.37%	–

Compound	% Inhibition	% Inhibition (% Inhibition)
Fc1ccc2cc(C=Cc3ccncc3)[nH]c2c1 [TCMDC-137494]	-53.7%	–
c1ccc(CN2CCC(NCc3ccc(-c4cccc(CNC5CCCC5)c4)cc3)CC2)cc1 [TCMDC-140491]	106.1%	–
COc1ccc(CN2CCCN(Cc3cccc(C(=O)Nc4ccc(C(C)(C)C)cc4)c3)CC2)cc1 [TCMDC-135986]	5.589%	–
COC(=O)c1ccc(CN2CCC(N(Cc3cccc(Oc4ccccc4)c3)S(=O)(=O)c3ccc(NC(C)=O)cc3)CC2)cc1 [TCMDC-139500]	-7.518%	–
NC1CCN(c2nc(NCCc3ccc(O)cc3)nc(NCc3ccccc3-c3ccc(C(F)(F)F)cc3)n2)CC1 [TCMDC-133442]	32.82%	–
CN(CCON1C(N)=NC(N)=NC1(C)C)c1ccccc1 [TCMDC-131733]	4.514%	–
CN1CCC(C(=O)Nc2ccc(-c3ccc(-c4nc5ccccc5[nH]4)cc3)cc2)CC1 [TCMDC-132187]	59.64%	–
Oc1ccc(Cl)cc1CN1CCC2(CCCN(CC3CCC3)C2)C1 (stereo not drawn) [TCMDC-124637]	-23.05%	–
Oc1ccccc1CNCc1ccc(-c2cnc(N3CCCC(c4ccccc4)C3)nc2)cc1 (stereo not shown) [TCMDC-133768]	-9.076%	–
CC(C)NCc1cccc(-c2ccc(-c3nc4ccccc4[nH]3)cc2)c1 [TCMDC-132746]	23.3%	–
Nc1ncc(-c2ccc(F)cc2)c2ccc(-c3cccc(F)c3)cc12 [TCMDC-134502]	-15.75%	–
O=C(Nc1n[nH]c2nc(-c3ccco3)c(Br)cc12)c1ccc(CN2CCCC2)cc1 [TCMDC-141483]	10.19%	–
Cl.c1ccc2c(NCCOCCNc3c4ccccc4nc4ccccc34)c3ccccc3nc2c1 [TCMDC-124265]	121.8%	–
Oc1cccc(C2CCCN(Cc3cccc4cc[nH]c34)C2)c1 (stereo not drawn) [TCMDC-134419]	-7.919%	–
CCc1cc(-c2onc(C)c2-c2cc3ccccc3o2)c(O)cc1OC [TCMDC-125148]	5.13%	–
O=C(C=Cc1ccc(Cl)c(Cl)c1)NCCCCCN1CCCC(CCCNS(=O)(=O)c2ccc(Br)cc2)C1 (stereo not shown) [TCMDC-139592]	37.84%	–
CCCCCCCN(Cc1ccc(OC(C)(C)C(=O)OCC)cc1)C(=O)Cc1ccc(F)cc1F [TCMDC-131920]	13.51%	–
COc1ccc(-c2cncc(-c3ccc(OC)c(OC)c3)n2)cc1OC [TCMDC-138247]	25.57%	–
C=C[C@]1(C)C[C@@H](OC(=O)c2n[nH]c3ccccc3c2=O)[C@]2(C)[C@H](C)CC[C@]3(CCC(=O)[C@H]32)[C@@H](C)[C@@H]1O [TCMDC-141325]	0.6377%	–
CC1CC(C)CN(CCCNc2ccc(C(=O)Nc3ccc(C(F)(F)F)cc3)cc2[N+](=O)[O-])C1 (stereo not shown) [TCMDC-125680]	38.66%	–
CCOc1ccc(C(=O)Nc2cc(Br)c3c(c2)CNCC3)cc1C(F)(F)F [TCMDC-139732]	37.39%	–
CCOc1ccc2c(c1)OC(c1ccccc1)(C(F)(F)F)NC2=O (stereo not shown) [TCMDC-123632]	18.25%	–
CN1CCCN(Cc2cccc(-c3ccc(NC(=O)c4cccc(Cl)c4)cc3)c2)CC1 [TCMDC-132664]	44.2%	–
CCCOc1ccccc1-c1nc2[nH]c3c(c2c(=O)[nH]1)CCN(C)C3 [TCMDC-138173]	5.306%	–
